This passage reports growth results from PubChem BioAssay (NCI).

About 83,000 compounds went through this panel and 20% of them were active in at least one assay; those are over-represented in the sample as a whole.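 Negative percent growth values reflect cell death: -40 means 40% of the cells present at the start died, and -100 means all died.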 A number with no mark means an inactive call. Activity calls are given as the source filed them. Rule for the calls: active = growth percent below 10; inactive = the rest.

Among the test systems are RPMI-8226 leukemia; OVCAR-8 ovarian; OVCAR-5 ovarian; OVCAR-4 ovarian; SK-OV-3 ovarian; IGROV1 ovarian; OVCAR-3 ovarian; HS 578T breast; NCI/ADR-RES ovarian; T-47D breast; BT-549 breast; MDA-MB-435 melanoma; SW-620 colon; MCF7 breast; HCT-116 colon; KM12 colon; HCC-2998 colon.
Common to all, as to assay: NCI-60 one-dose screen, 48 h (100 = growth as untreated, 0 = no growth, -100 = all killed)
Conditions in all cases: 10 µM unless noted

Consider `C=C1CCC[C@]2(C)CCC[C@H](C)[C@@H](OC(C)=O)[C@@H]3OC(=O)C(=C)[C@@H]3C[C@H]1O2`, for which the growth in the assay on RPMI-8226 leukemia was 54.8%; in the assay on OVCAR-8 ovarian, 61.5%; in the assay with OVCAR-5 ovarian, 101%; with OVCAR-4 ovarian, 61.2%; in the assay on SK-OV-3 ovarian, 85%; in the assay with IGROV1 ovarian it was 81.8%. The growth in the assay on OVCAR-3 ovarian is 47.9%; with HS 578T breast, 78%; in the assay with NCI/ADR-RES ovarian, 73.6%; in the assay on T-47D breast it was 76.4%; with BT-549 breast, 48.1%; in the assay on MDA-MB-435 melanoma, 53.9%. Moreover, the growth with SW-620 colon is 80.8%; in the assay with MCF7 breast it was 57.4%; with HCT-116 colon, 55.1%; in the assay on KM12 colon, 79.4%.

In the case of `COc1ccc(-c2ccc(C)n2-c2ccc(-c3nc4ccccc4s3)cc2)cc1`, the growth in the assay with RPMI-8226 leukemia is 70.4%; with OVCAR-8 ovarian it was 95.8%; in the assay with OVCAR-5 ovarian, 101%; in the assay on OVCAR-4 ovarian it was 92.9%; in the assay with SK-OV-3 ovarian, 80.3%; in the assay on IGROV1 ovarian it was 92.8%. The growth in the assay with OVCAR-3 ovarian is 107%; with HS 578T breast it was 97.5%; with NCI/ADR-RES ovarian, 89.9%; with T-47D breast, 73.3%; with BT-549 breast it was 108%; with MDA-MB-435 melanoma, 89.6%. The growth in the assay on SW-620 colon is 89.6%; in the assay with MCF7 breast it was 92.7%; in the assay on HCT-116 colon, 85.5%; in the assay on HCC-2998 colon it was 91.7%; in the assay on KM12 colon, 86.3%.

For `O=S(=O)(NCCNc1nccc(-c2c(-c3cccc(O)c3)nc3sccn23)n1)c1ccc(F)cc1`, the growth with RPMI-8226 leukemia is 76.2%; in the assay with OVCAR-8 ovarian, 67.6%; with OVCAR-5 ovarian, 107%; with OVCAR-4 ovarian it was 103%; in the assay on SK-OV-3 ovarian, 85.9%; in the assay with IGROV1 ovarian, 63.7%. Also, the growth is 86.8% with OVCAR-3 ovarian; 83% with HS 578T breast; 97.9% with NCI/ADR-RES ovarian; 85.3% in the assay on T-47D breast; 79.3% in the assay with BT-549 breast; 29.4% with MDA-MB-435 melanoma. For the same molecule, the growth with SW-620 colon was 103%; with MCF7 breast, 38.2%; in the assay with HCT-116 colon, 45.9%; in the assay with KM12 colon, 56.6%.

For `CN(CCCCN(C[C@H]1Cc2ncccc2CN1)[C@H]1CCCc2cccnc21)C1CCC(F)(F)CC1`, the growth is 92.5% with RPMI-8226 leukemia; 85.6% in the assay on OVCAR-8 ovarian; 79% with OVCAR-5 ovarian; 108% in the assay on OVCAR-4 ovarian; 90.6% with SK-OV-3 ovarian; 111% in the assay on IGROV1 ovarian. Besides, the growth in the assay with OVCAR-3 ovarian was 98.4%; in the assay on HS 578T breast, 105%; with NCI/ADR-RES ovarian it was 85.8%; in the assay on T-47D breast, 99.2%; in the assay on BT-549 breast, 85.8%; in the assay with MDA-MB-435 melanoma, 108%. The growth is 98.7% in the assay with SW-620 colon; 83.7% in the assay on MCF7 breast; 71.1% in the assay on HCT-116 colon; 88.7% in the assay on HCC-2998 colon; 88% with KM12 colon.

With `Fc1ccc(Nc2nc(NCCNc3ccnc4cc(Cl)ccc34)nc(N3CCOCC3)n2)cc1`, the growth is 33.6% with RPMI-8226 leukemia; 74.7% in the assay with OVCAR-8 ovarian; 105% with OVCAR-5 ovarian; 61.1% in the assay on OVCAR-4 ovarian; 91.6% in the assay with SK-OV-3 ovarian; 75.5% with IGROV1 ovarian. The growth with OVCAR-3 ovarian is 85.1%; with HS 578T breast, 70.2%; in the assay on NCI/ADR-RES ovarian, 77.8%; in the assay with T-47D breast, 83.3%; in the assay on BT-549 breast, 81.9%; in the assay with MDA-MB-435 melanoma, 28.2%. Besides, the growth was 47.1% in the assay on SW-620 colon; 55% in the assay on MCF7 breast; 37.3% with HCT-116 colon; -51.2% (active) in the assay on HCC-2998 colon; 78.6% in the assay with KM12 colon.

As to `O=C1/C(=C/c2ccc(Cl)cc2)CN(Cc2cn(CCNc3ccnc4cc(Cl)ccc34)nn2)C/C1=C\c1ccc(Cl)cc1`, the growth is -22% (active) in the assay with RPMI-8226 leukemia; -59.5% (active) in the assay with OVCAR-8 ovarian; -94.9% (active) in the assay on OVCAR-5 ovarian; -4.44% (active) with OVCAR-4 ovarian; -95.5% (active) in the assay with SK-OV-3 ovarian; -75.7% (active) in the assay on IGROV1 ovarian. Also, the growth with OVCAR-3 ovarian is -100% (active); with HS 578T breast it was -19.8% (active); in the assay with NCI/ADR-RES ovarian it was -26.6% (active); in the assay with T-47D breast, -32.6% (active); in the assay with BT-549 breast it was -96.4% (active); with MDA-MB-435 melanoma it was -98.6% (active). Further, the growth was -92.5% (active) in the assay on SW-620 colon; -100% (active) with MCF7 breast; -85.5% (active) in the assay with HCT-116 colon; -95.1% (active) in the assay on HCC-2998 colon; -93.9% (active) in the assay with KM12 colon.

On to `COc1cc(-c2nn(-c3cccc(NC(=O)Nc4ccc(Cl)c(Cl)c4)c3)cc2-c2ccncc2)ccc1Cl`, for which the growth with RPMI-8226 leukemia was -11.6% (active); with OVCAR-8 ovarian it was -17.2% (active); with OVCAR-5 ovarian, 38%; with SK-OV-3 ovarian it was 11.8%; in the assay on IGROV1 ovarian, 23.9%; with OVCAR-3 ovarian, -10% (active). Besides, the growth was -6.95% (active) in the assay on HS 578T breast; 0.321% (active) in the assay with NCI/ADR-RES ovarian; 2.98% (active) with T-47D breast; 6.23% (active) in the assay on BT-549 breast; -45.8% (active) in the assay on MDA-MB-435 melanoma; 13.4% in the assay on SW-620 colon. Moreover, the growth in the assay on MCF7 breast was 1.73% (active); in the assay on HCT-116 colon, 8.67% (active); in the assay on HCC-2998 colon, 2.84% (active); in the assay with KM12 colon it was 1.3% (active).

`O=C(Nc1cccc(-n2cc(-c3ccncc3)c(-c3ccc(Cl)c(O)c3)n2)c1)Nc1cccc(C(F)(F)F)c1`: the growth in the assay on RPMI-8226 leukemia was 1.63% (active); in the assay with OVCAR-8 ovarian, 10.6%; with OVCAR-5 ovarian, 62.4%; in the assay on OVCAR-4 ovarian, 41.5%; in the assay on SK-OV-3 ovarian, 21.2%; in the assay on IGROV1 ovarian, 28.6%. The growth is 0.81% (active) in the assay on OVCAR-3 ovarian; 29.4% with HS 578T breast; 24.9% in the assay on NCI/ADR-RES ovarian; 18.5% with T-47D breast; 36% in the assay on BT-549 breast; 15.6% in the assay on MDA-MB-435 melanoma. Besides, the growth was 28.5% with SW-620 colon, 10.3% with MCF7 breast, 40.1% in the assay with HCC-2998 colon and 2.46% (active) with KM12 colon.

Turning to `O=C(C1=Cc2cc3ccccc3n2Cc2cnnn21)c1ccccc1`, the growth was 53.1% in the assay with RPMI-8226 leukemia; 51.8% in the assay on OVCAR-8 ovarian; 89.2% in the assay on OVCAR-5 ovarian; 82.7% in the assay with OVCAR-4 ovarian; 67.8% in the assay on SK-OV-3 ovarian; 44.6% with IGROV1 ovarian. Besides, the growth with OVCAR-3 ovarian was 26.9%; with HS 578T breast, 69%; with NCI/ADR-RES ovarian, 27%; in the assay with T-47D breast it was 28.8%; with BT-549 breast, 37.5%; in the assay with MDA-MB-435 melanoma it was -7.53% (active). For the same molecule, the growth in the assay with SW-620 colon was 28.5%; with HCT-116 colon, 26.7%; with HCC-2998 colon it was 71.7%; in the assay on KM12 colon it was 33.8%.
